Bioassay records (PubChem)
PTHR1 ag = qHTS for PTHR1 Agonists: Primary Screen. Potency, µM (titrated, usually from 115 µM), inactives show at the top dose activation, most hits filed as activators. Parathyroid hormone/parathyroid hormone-related peptide receptor (Homo sapiens), Q03431. HEK293 GP2 PTHR1 cells, GloSensor cAMP luminescence, 1 h. AID 743266, 2014. hit rate 0.075% among 410,000; also: nearly all actives have a fitted effect of over 55% in size
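HEK-293-derived GP2 cells expressing PTHR1 and a GloSensor cAMP reporter, 3,000/well, plated overnight, given luciferin plus IBMX (each 0.5 mM as added) for 1 h at 37 °C, then compound for 1 h at 37 °C. Luminescence was read after 15 min at room temperature.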
GRP78 ERSR act = qHTS for Inducers of the Endoplasmic Reticulum Stress Response (ERSR) in Human Glioma: qHTS; U87-MG GRP78 promoter luciferase reporter, 16 h; Potency, µM, without a hit: top-dose activation, hits mostly activators; hit rate 0.02% among 420,000; AID 602332, 2012; also: series mostly up to about 76 µM; % of control where 0% means no effect; nearly all actives have a fitted effect of over 35% in size
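ERSR induction read as luciferase luminescence (Bright-Glo, 10 min at room temperature) in stably transfected human U87-MG glioma cells exposed to compounds for 16 h, using GRP78 as sensor.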
GLP-1R agonist = qHTS of GLP-1 Receptor Agonists; Glucagon-like peptide 1 receptor (Homo sapiens), P43220; HEK293 GLP-1R CRE-luciferase, luminescence, 4-6 h; cells express a hypersensitive GLP-1R form; Potency, µM (highest dose often 45.6 µM), without a hit: at the top dose activation, usual class: activators; hit rate 0.007% among 380,000; also: % of control where 0% means no effect
GLP1R inv ag = qHTS of GLP-1 Receptor Inverse Agonists (Inhibition Mode); AID 624417, 2012; hit rate 1.6% among 410,000; Potency, µM (titrated, usually from 38.3 µM), inactives show at the highest dose activity change, negative = inhibition, actives largely listed as inhibitors; HEK293 GLP-1R CRE-luciferase, luminescence, 24 h; GLP-1R form is constitutively active; Glucagon-like peptide 1 receptor (Homo sapiens), P43220; also: % is scaled to controls: 0 for no effect and ±100 for the full control effect; nearly all actives have a fitted effect of over 55% in size
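Using stably transfected HEK293 (constitutively active GLP-1R, cAMP-luciferase reporter), compounds were incubated 24 hr and luciferase measured by luminescence.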
GLS inhibitor = qHTS for Inhibitors of Glutaminase (GLS); GLS enzymatic activity, qHTS titration; AID 624170, 2012; hit rate 0.21% among 410,000; Potency, µM (titrated, usually from 45.5 µM), inactives show top-dose activity change, negative = inhibition, usual class: inhibitors; Glutaminase kidney isoform, mitochondrial (Homo sapiens), O94925; also: % is scaled to controls: 0 for no effect and ±100 for the full control effect
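Enzyme dispensed in phosphate buffer (45 mM, pH 8.2, 0.02% Tween-20), compounds pinned in, then 1 mM L-glutamine solution and the glutamate oxidase–HRP–Amplex Red mix added; fluorescence read immediately and again after 30 min at room temperature.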
ALOX12 inh = Primary qHTS assay for inhibitors of human arachidonate 12S-lipoxygenase (ALOX12): Round 2; Polyunsaturated fatty acid lipoxygenase ALOX12 (Homo sapiens), P18054; purified 12hLO, xylenol orange hydroperoxide absorbance; Potency, µM (doses to about 108 µM), without a hit: at the highest dose activity change, negative = inhibition, hits mostly inhibitors; hit rate 1.1% among 580,000; AID 1671190, 2021; also: % is scaled to controls: 0 for no effect and ±100 for the full control effect
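Purified human 12hLO (150 nM final) in 25 mM Hepes, 0.01% Triton X-100, pH 7.0 was preincubated 15 min at room temperature with compound. Then 40 uM arachidonic acid was added, 30 min. Hydroperoxide was read by Fe-XO absorbance ratio 573/405 nm.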
Starred values were filed as active, the others as inactive; i = inactive; ? = inconclusive; . = no result given; ! = not confirmed by another sample; [ ] = another dose, or the depositor's remark. An excerpt weighted towards active compounds, which were near 2.3% of everything screened. Calls follow the shape of the dose curve; as a rule, active = well fitted curve in the direction sought with a large enough effect; inconclusive = small, poorly fitted or top-dose-only effect, or another doubt; inactive = no such curve, though single readings can be large; an effect the other way counts as inactive or inconclusive. Potency is read from the fitted curve at half-maximal effect.

SMILES | PTHR1 ag | GRP78 ERSR act | GLP-1R agonist | GLP1R inv ag | GLS inhibitor | ALOX12 inh
O=Cc1cccc(OCc2cn(CC(=O)c3ccc(O)cc3)nn2)c1 | -31.9% | 3.0% | -5.2% | 12.4% | 7.5% | ?
COc1ccc(C(=O)Nc2ccc3oc(-c4ccccc4F)cc(=O)c3c2)cc1OC | . | . | . | . | . | -0.1%
COc1ccc(C(=O)C(CCCCC(CN(C)C)C(=O)c2ccc(OC)cc2)CN(C)C)cc1 (stereo unspecified) | i | 0.7% | 17.4% | 0.0% | 2.2% | -21.0%
CC1(C)CC2CC(C)(CN2S(=O)(=O)c2ccc(C(=O)Nc3ccc(Cl)c(S(=O)(=O)N4CCOCC4)c3)cc2)C1 (stereo unspecified) | -29.7% | -1.6% | -16.6% | 3.55µM* | -2.4% | 21.0%
O=C(Nc1cccc(-c2csc(Nc3ccccc3)n2)c1)c1ccccc1 | -66.5% | -4.2% | -5.4% | 8.91µM* | 4.1% | -2.7%
CC(C)(C)n1nnnc1C(c1cccs1)N(Cc1ccc(Cl)cc1)CC1CCCO1 (stereo unspecified) | i | -2.4% | 1.4% | 5.01µM* | -0.5% | 0.0%
Cc1nn(-c2ccc(Cl)cc2)c(=O)c2ccccc12 | -15.2% | 5.0% | 14.8% | -22.6% | -9.4% | ?
Cc1cccc(NC(=O)c2cn(-c3ccccc3)nc2-c2ccccc2)c1C | -5.6% | -4.4% | . | 4.47µM* | 7.4% | -22.9%
CCCc1cc(=O)oc2c(C)c(OCC(=O)c3ccccc3)ccc12 | . | . | . | . | . | -1.8%
COc1ccc(C(=O)NC(=S)NC(C)(C)C)cc1Br | -13.5%[57.5 µM] | 7.1% | 5.7% | ? | -3.9% | 8.91µM*
CCN1CC(CN(C)Cc2cn(-c3cccc(C)c3)nc2-c2cccc(F)c2)CC1=O (stereo unspecified) | i | 4.1% | ? | 10µM* | 1.3% | -13.7%
Cc1[nH]n(-c2ccccc2)c(=S)c1C=NCCCN=Cc1c(C)[nH]n(-c2ccccc2)c1=S | -17.1% | -3.8% | 3.0% | ? | 5.5% | 11.2µM*
CN(c1ccccc1)S(=O)(=O)c1cccc(NC(=O)COc2cccc([N+](=O)[O-])c2)c1 | -60.5% | -1.0% | -0.9% | 10µM* | 15.9% | 0.0%
Cc1ccc(-c2nc(CSCc3ccc(C#N)cc3)cs2)cc1 | . | . | . | . | . | 1.1%
Cn1c(=O)c2c(-c3ccc(F)cc3)n(CC(N)=O)cc2n(C)c1=O | . | . | . | . | . | -23.8%
Cc1cccc(-n2c(-c3csc(C(C)C)c3)n[nH]c2=S)c1 | -35.4%[57.5 µM] | -2.6% | 0.2% | 0.0% | ? | ?
CCN1/C(=C/C(C)=C/c2sc3ccccc3[n+]2CC)Sc2ccccc21 | -35.4% | -12.9% | -0.6% | ? | ? | 35.5µM*!
COc1ccc(CC(=O)NCC2CCCN(Cc3ccc(OC(F)(F)F)cc3)C2)cc1 (stereo unspecified) | -23.5% | -4.3% | 20.7% | 10µM* | -10.3% | -0.5%
CC(C)C[C@H](NC(=O)c1[nH]cnc1C(=O)N[C@@H](C)c1ccccc1)C(=O)OCc1ccccc1 | -21.5% | -2.4% | -1.0% | 4.47µM* | -3.3% | .
Cc1ccc(NC(=O)CSc2nnc(COc3ccc(Cl)cc3)o2)c(C)c1 | -11.9% | -3.1% | . | 5.3% | 1.4% | -1.1%
COc1ccccc1CN1CN(S(=O)(=O)c2ccccc2)c2nc3ccccc3nc21 | 18.6% | 0.1% | 9.1% | 2.82µM* | -11.3% | -0.2%
Cc1cc(/C=C(/C#N)c2nc3ccccc3[nH]2)c(C)n1-c1cc(C(=O)O)cc(C(=O)O)c1 | i | -1.0% | 2.8% | 9.3% | 17.8µM* | ?
O=C(Nc1cccc(N2C(=O)C=CC2=O)c1)c1cccs1 | . | . | . | . | . | 35.5µM*
